We go through 28 compounds from PubChem BioAssay (EPA / NIEHS).

Usually AC50 stands for the midpoint of the concentration-response curve, whichever way the signal moves.

In experiment [1] the target is Nuclear receptor subfamily 1 group I member 2 (Homo sapiens) (UniProt O75469). The experiment in a line: NVS_NR_hPXR: NovaScreen (NVS) Nuclear Receptor Binding Assay for human Pregnane X Receptor (PXR) (AID 2283365).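 Also: a drop in FRET signal versus DMSO baseline means the compound binds.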 The gist of the method:
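Read-out: TR-FRET, human PXR, 2 h post-dosing, cell-free. Loss of signal vs DMSO taken as binding activity; 25 uM primary, concentration series secondary.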

In experiment [2] the target is Norway rat Vesicular Monoamine Transporter (VMAT2), neurotransmitter transporter, Slc18a2 (gene 25549) (UniProt Q01827). The experiment in a line: NVS_TR_rVMAT2: NovaScreen (NVS) Transporter Assay for Norway rat Vesicular Monoamine Transporter (VMAT2), neurotransmitter transporter (AID 2283376).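 Also: actives lower the bound radioligand signal below the DMSO level.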 In short, it runs like this: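 Radioligand displacement binding on rat forebrain tissue preparation, filter-based scintillation read-out 1 hour after dosing. Primary screen in duplicate at 25 uM, then concentration series for actives; loss of signal versus DMSO.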

Another experiment has as its target PGR (gene 5241) (UniProt P06401). The experiment in a line: NVS_NR_hPR: NovaScreen (NVS) Nuclear Receptor Binding Assay for human Progestron Receptor (PR) (AID 2283360).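 Also: active means loss of bound radioligand signal versus DMSO baseline.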 The gist of the method: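 Competitive displacement of a labelled radioligand from T47D-derived receptor protein is measured in a cell-free format. Initial testing uses 25 uM in duplicate, with positive and negative controls on every plate.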

Experiment [3] deals with guinea pig Sigma Receptor, Non-selective Binding, SIGMAR1 (gene 100135589) (UniProt Q60492). As to the kind of experiment: NVS_OR_gSIGMA_NonSelective: NovaScreen (NVS) Nuclear Receptor Binding Assay for guinea pig Sigma Receptor, Non-selective Binding (AID 2283367). In short, it runs like this: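 Radioligand displacement on guinea pig brain membranes, read by filter-based scintillation counting 1 h after dosing. Loss of signal versus DMSO; initial duplicate single-point screen at 25 uM, actives followed in concentration series.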
Sequence of guinea pig Sigma Receptor, Non-selective Binding, SIGMAR1 (gene 100135589) (Q60492 whole entry, looked up): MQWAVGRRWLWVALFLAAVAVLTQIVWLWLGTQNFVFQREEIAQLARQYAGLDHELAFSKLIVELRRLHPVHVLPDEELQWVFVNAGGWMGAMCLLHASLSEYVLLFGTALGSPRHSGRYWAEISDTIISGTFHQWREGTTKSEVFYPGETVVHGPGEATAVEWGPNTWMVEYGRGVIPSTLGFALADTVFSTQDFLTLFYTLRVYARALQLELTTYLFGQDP

Experiment [4] addresses Agonist Androgen Response Element (ARE), AR (gene 367) (UniProt P10275). The experiment in a line: OT_AR_ARELUC_AG_1440: Odyssey Thera (OT) 24-hour CHO-K1 Luciferase Assay for Agonist Androgen Response Element (ARE) (AID 2283379). In short, it runs like this:
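CHO-K1 cells carrying an ARE-driven luciferase reporter were exposed to compounds for 24 h. Luminescence was then read after adding a D-luciferin/ATP mix, and activity was scored as a gain in signal over DMSO vehicle.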

The target in experiment [5] is Estrogen receptor beta (Homo sapiens) (UniProt Q92731). As to the kind of experiment: OT_ER_ERbERb_1440: Odyssey Thera (OT) 24-hour HEK293T Protein-Complementation Assay for Estrogen Receptor-beta/-beta Homodimer (AID 2283380).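 Also: scored as signal increase over DMSO baseline for both agonists and antagonists.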 In short, it runs like this: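 HEK293T cells stably expressing ER beta LBD (aa 310-547) homodimer fragment-complementation reporter, dosed 24 h. Cells formaldehyde-fixed, Draq5-stained; gain in nuclear (agonist) or nuclear plus cytoplasmic (antagonist) fluorescence versus DMSO read by laser scanning cytometry.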
Sequence of Estrogen receptor beta (Homo sapiens) (Q92731 whole entry, looked up, the tested form may be a part): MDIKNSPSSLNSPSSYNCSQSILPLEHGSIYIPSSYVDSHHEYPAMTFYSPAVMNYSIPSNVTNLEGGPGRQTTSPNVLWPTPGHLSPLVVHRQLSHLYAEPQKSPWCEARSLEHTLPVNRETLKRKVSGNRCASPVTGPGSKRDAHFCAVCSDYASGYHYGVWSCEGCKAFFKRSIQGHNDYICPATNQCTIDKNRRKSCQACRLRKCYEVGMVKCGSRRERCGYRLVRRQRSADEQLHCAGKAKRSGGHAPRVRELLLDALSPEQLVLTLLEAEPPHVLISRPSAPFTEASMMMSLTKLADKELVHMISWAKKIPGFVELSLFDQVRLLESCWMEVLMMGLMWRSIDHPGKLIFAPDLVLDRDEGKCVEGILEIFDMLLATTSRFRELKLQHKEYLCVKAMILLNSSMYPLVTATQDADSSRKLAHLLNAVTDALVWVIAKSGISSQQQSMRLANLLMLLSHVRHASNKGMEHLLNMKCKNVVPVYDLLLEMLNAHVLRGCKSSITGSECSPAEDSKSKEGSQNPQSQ

In experiment [6] the target is Retinoic acid receptor alpha (Homo sapiens) (UniProt P10276). As to the kind of experiment: NVS_NR_hRARa_Agonist: NovaScreen (NVS) Nuclear Receptor Binding Assay for human Retinoic Acid Alpha Receptor Agonism (RAR) (AID 2283361). In short, it runs like this:
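Cell-free TR-FRET binding readout with extracted receptor protein, read 2 hours after dosing; gain-of-signal fitted relative to DMSO. Screened in duplicate at 25 uM, actives then run in concentration-response.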

Experiment [7] deals with Glucocorticoid receptor (Homo sapiens) (UniProt P04150). As to the kind of experiment: NVS_NR_hGR: NovaScreen (NVS) Nuclear Receptor Binding Assay for human Glucocorticoid Receptor (GR) (AID 2283363).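 As to AC50: activity is loss of specific radioligand binding signal relative to DMSO.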 In short, it runs like this:
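Cell-free radioligand displacement assay on extracted human GR, read 16 h after dosing by filter-based scintillation counting. Screened in duplicate at 25 uM, then concentration series for actives; loss of signal versus DMSO baseline.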

Experiment [8] relates to guinea pig Dopamine Transporter (DAT), gene 100714898. The experiment in a line: NVS_TR_gDAT: NovaScreen (NVS) Transporter Assay for guinea pig Dopamine Transporter (DAT) (AID 2283369).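 Also: active compounds lower bound radioligand signal relative to DMSO.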 In short, it runs like this: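 Primary pass: duplicate wells at 25 uM, threshold e.g. 30% inhibition. Follow-up: singleton concentration-response, highest 50 uM. Radioligand binding on guinea pig striatal membranes, 2 h, filtration scintillation detection.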

For experiment [9], the target named is human Dopamine Transporter (DAT), SLC6A3 (gene 6531) (UniProt Q01959). The experiment in a line: NVS_TR_hDAT: NovaScreen (NVS) Transporter Assay for human Dopamine Transporter (DAT) (AID 2283374).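 Also: activity means loss of bound radioligand signal relative to DMSO.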 In short, it runs like this:
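Cell-free radioligand displacement binding at human DAT, 1 h after dosing, with filtration and scintillation counting. Primary screen in duplicate at 25 uM, actives then in concentration series. Loss of bound signal versus DMSO scored.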

For experiment [10], the system named is rat Norepinephrine Transporter (NET), gene 83511. The experiment in a line: NVS_TR_rNET: NovaScreen (NVS) Transporter Assay for rat Norepinephrine Transporter (NET) (AID 2283373). In short, it runs like this:
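Rat forebrain membranes; radioligand binding measured by filter-based scintillation counting 1 hour after dosing. Loss of specific binding versus DMSO baseline scored; primary screen in duplicate at 25 uM, actives followed up in concentration series.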

For experiment [11], the target named is human Norepinephrine Transporter (NET), SLC6A2 (gene 6530) (UniProt P23975). The experiment in a line: NVS_TR_hNET: NovaScreen (NVS) Transporter Assay for human Norepinephrine Transporter (NET) (AID 2283377).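 Also: displacement of radioligand from human NET seen as loss of scintillation signal.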 In short, it runs like this:
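Cell-free radioligand binding using CHO-derived membrane protein expressing human NET, read by filter scintillation counting 1 h after dosing; loss of signal vs DMSO. Initial duplicate screen at 25 uM, actives retested in concentration series.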

Experiment [12] addresses human Peroxisome Proliferator-activated Receptor alpha (PPARa), PPARA (gene 5465) (UniProt Q07869). As to the kind of experiment: NVS_NR_hPPARa: NovaScreen (NVS) Nuclear Receptor Binding Assay for human Peroxisome Proliferator-activated Receptor alpha (PPARa) (AID 2283359).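 Also: activity means loss of TR-FRET signal versus DMSO baseline.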 In short, it runs like this:
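Cell-free TR-FRET binding assay with extracted PPARα protein, read 1 h after dosing. Primary screen in duplicate at 25 uM, with actives retested in concentration series. Loss of signal versus DMSO.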

Experiment [13] deals with mouse Estrogen Receptor alpha (Era), Esr1 (gene 13982) (UniProt P19785). The experiment in a line: NVS_NR_mERa: NovaScreen (NVS) Nuclear Receptor Binding Assay for mouse Estrogen Receptor alpha (Era) (AID 2283378).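 Also: hit means loss of bound radioligand signal relative to DMSO.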 The gist of the method:
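Measurements come from scintillation counting after filtration, taken 18 hours after chemicals were added to a cell-free mouse Era preparation with radioligand. Screening was duplicate at 25 uM, with concurrent positive and negative controls and confirmatory concentration series for actives.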

The target of experiment [14] is human Serotonin Transporter (SERT), SLC6A4 (gene 6532) (UniProt P31645). As to the kind of experiment: NVS_TR_hSERT: NovaScreen (NVS) Transporter Assay for human Serotonin Transporter (SERT) (AID 2283372). In short, it runs like this: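 Radioligand binding to native SERT in human platelet membranes, read by filter-based scintillation counting 1 h after dosing. Primary screen in duplicate at 25 uM; actives followed up in concentration series; loss of signal versus DMSO baseline.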
Sequence of human Serotonin Transporter (SERT), SLC6A4 (gene 6532) (P31645 whole entry, looked up): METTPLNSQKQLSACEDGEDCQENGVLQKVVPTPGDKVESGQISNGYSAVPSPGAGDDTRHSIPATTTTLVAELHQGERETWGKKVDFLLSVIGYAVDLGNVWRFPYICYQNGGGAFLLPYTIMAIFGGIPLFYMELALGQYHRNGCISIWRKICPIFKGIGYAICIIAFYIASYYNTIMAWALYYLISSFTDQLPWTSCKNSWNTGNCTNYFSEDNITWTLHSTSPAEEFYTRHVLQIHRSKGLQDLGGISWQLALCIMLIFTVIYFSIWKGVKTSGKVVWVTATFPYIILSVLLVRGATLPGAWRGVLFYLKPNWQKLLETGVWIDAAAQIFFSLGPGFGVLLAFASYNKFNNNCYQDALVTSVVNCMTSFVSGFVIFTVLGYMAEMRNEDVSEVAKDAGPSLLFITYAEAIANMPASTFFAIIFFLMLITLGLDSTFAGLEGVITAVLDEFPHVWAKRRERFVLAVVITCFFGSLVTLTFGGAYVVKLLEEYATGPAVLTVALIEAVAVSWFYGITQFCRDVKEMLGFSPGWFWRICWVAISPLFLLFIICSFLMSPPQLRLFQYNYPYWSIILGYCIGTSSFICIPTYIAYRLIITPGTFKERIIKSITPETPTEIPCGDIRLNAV

For experiment [15], the target named is human Thyroid Receptor Alpha (TRa), THRA (gene 7067) (UniProt P10827). As to the kind of experiment: NVS_NR_hTRa_Antagonist: NovaScreen (NVS) Nuclear Receptor Binding Assay for human Thyroid Receptor Alpha Antagonism (TRa) (AID 2283362).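 Also: activity is loss of signal relative to DMSO baseline.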 In short, it runs like this: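 In this biochemical format, receptor protein is dosed with chemical and read after 1 hour via AlphaLISA. Decreases from the DMSO baseline indicate antagonist activity; screening used 25 uM in duplicate before concentration-response confirmation.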
Sequence of human Thyroid Receptor Alpha (TRa), THRA (gene 7067) (P10827 whole entry, looked up): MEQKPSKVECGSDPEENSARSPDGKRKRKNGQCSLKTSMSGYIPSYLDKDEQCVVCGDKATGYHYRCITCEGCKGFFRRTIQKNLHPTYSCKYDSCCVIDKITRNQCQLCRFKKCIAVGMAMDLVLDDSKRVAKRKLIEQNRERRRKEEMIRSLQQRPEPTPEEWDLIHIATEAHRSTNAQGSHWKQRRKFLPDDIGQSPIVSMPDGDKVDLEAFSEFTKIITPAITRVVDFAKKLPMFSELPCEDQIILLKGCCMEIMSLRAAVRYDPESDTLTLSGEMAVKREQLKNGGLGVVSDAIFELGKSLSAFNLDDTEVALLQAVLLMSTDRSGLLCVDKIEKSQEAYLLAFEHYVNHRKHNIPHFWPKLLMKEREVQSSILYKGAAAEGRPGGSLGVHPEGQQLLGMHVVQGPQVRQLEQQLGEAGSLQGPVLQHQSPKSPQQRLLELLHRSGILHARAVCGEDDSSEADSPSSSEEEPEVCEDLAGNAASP

The target in experiment [16] is rat Androgen Receptor (AR), Ar (gene 24208) (UniProt P15207). As to the kind of experiment: NVS_NR_rAR: NovaScreen (NVS) Nuclear Receptor Binding Assay for rat Androgen Receptor (AR) (AID 2283366). The gist of the method:
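Cell-free radioligand binding on extracts of prostate from testosterone-pretreated rats, read by filter-based scintillation counting 18 h after dosing. Loss of bound signal fitted positively versus DMSO; primary screen in duplicate at 25 uM, actives followed up in concentration series.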

In experiment [17] the target is human Adenosine Transporter (Adot), SLC29A1 (gene 2030) (UniProt Q99808). As to the kind of experiment: NVS_TR_hAdoT: NovaScreen (NVS) Transporter Assay for human Adenosine Transporter (Adot) (AID 2283368). The gist of the method: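 U937-derived membranes, cell-free radioligand binding, filter scintillation 1 h after dosing. 25 uM duplicate screen; hits (e.g. 30% inhibition) run in concentration-response up to 50 uM; loss of signal versus DMSO.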

Where “and” joins values, the source holds several entries; their conditions need not be identical. Identical values can stand only once. Results filed as inconclusive are left out. A structure can be active in one record and inactive in another. Calls of active or inactive are those of the source. The calls were made as follows: active = hit-call score of the fitted dose curve at least 0.9, where 1 is the maximum; inconclusive = response in the unintended direction; inactive = score below 0.9.

Sequence of Nuclear receptor subfamily 1 group I member 2 (Homo sapiens) (O75469 whole entry, looked up): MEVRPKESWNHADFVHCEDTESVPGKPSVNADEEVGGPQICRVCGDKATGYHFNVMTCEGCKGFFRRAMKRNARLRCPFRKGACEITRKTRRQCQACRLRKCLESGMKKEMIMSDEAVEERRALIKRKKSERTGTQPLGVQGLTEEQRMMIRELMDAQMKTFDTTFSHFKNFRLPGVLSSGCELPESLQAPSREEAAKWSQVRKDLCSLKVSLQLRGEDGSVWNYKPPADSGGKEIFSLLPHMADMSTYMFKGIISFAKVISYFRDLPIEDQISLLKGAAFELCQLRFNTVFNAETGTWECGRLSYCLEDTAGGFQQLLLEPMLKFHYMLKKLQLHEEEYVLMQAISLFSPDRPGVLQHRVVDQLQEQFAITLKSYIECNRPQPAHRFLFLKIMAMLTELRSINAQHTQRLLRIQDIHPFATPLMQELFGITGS
Sequence of Glucocorticoid receptor (Homo sapiens) (P04150 whole entry, looked up): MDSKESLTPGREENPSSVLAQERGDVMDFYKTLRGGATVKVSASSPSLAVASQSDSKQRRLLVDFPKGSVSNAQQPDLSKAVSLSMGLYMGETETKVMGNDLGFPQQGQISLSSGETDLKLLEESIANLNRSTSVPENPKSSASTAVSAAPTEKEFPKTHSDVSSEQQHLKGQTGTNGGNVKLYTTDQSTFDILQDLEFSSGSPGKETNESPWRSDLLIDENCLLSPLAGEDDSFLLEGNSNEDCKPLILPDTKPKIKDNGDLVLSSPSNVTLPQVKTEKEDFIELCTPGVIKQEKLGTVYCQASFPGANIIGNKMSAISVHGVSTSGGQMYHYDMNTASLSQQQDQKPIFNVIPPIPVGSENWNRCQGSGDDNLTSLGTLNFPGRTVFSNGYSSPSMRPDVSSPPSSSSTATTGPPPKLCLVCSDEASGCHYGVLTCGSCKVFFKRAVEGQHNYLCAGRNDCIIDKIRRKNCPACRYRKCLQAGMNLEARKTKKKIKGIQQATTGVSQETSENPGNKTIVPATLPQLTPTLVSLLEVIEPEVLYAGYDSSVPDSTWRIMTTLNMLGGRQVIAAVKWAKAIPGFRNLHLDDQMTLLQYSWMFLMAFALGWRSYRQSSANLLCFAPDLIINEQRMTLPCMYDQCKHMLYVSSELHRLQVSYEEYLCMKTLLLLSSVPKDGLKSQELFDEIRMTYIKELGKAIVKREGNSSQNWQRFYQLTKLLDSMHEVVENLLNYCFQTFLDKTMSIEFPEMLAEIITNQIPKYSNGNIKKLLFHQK
Sequence of human Dopamine Transporter (DAT), SLC6A3 (gene 6531) (Q01959 whole entry, looked up): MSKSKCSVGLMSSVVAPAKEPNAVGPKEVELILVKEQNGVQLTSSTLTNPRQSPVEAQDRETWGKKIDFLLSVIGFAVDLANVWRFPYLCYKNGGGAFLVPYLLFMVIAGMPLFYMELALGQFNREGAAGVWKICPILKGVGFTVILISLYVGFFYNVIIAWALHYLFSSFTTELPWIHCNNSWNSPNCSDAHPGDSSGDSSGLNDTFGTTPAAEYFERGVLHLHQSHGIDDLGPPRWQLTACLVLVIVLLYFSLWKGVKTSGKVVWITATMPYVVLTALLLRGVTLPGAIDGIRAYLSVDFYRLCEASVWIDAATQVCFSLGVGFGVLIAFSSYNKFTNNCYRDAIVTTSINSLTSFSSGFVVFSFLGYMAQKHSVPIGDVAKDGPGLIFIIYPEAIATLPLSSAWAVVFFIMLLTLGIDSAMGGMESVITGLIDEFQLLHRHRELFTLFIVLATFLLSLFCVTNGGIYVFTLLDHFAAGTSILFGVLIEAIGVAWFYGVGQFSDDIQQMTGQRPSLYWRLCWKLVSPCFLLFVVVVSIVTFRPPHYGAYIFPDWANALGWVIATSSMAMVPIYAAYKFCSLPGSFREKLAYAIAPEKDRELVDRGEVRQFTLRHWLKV
Sequence of PGR (gene 5241) (P06401 whole entry, looked up): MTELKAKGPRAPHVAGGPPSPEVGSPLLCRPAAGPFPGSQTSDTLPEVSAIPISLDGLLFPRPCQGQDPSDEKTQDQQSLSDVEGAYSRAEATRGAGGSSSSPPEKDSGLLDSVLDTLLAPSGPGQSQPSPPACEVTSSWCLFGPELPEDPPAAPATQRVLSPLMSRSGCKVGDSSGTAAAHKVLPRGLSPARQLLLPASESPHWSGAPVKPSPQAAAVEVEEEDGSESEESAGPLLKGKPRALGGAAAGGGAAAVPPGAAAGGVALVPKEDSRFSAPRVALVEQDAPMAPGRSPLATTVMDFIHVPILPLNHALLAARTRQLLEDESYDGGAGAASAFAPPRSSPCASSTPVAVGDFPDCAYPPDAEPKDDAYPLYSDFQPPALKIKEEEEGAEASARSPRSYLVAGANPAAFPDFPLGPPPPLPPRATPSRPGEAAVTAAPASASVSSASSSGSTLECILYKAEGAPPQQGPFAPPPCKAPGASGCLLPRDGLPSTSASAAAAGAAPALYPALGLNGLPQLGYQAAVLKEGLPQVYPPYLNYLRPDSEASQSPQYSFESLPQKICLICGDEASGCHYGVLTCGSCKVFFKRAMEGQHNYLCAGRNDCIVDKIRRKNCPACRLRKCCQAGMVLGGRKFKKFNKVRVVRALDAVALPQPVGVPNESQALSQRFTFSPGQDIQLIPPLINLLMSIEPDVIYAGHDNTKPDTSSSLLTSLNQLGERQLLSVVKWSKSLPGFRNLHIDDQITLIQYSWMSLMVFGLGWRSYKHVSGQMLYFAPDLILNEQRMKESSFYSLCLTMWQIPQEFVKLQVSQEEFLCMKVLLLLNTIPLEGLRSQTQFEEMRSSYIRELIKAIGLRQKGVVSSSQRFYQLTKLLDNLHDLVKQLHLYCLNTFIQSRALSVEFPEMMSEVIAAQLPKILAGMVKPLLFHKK

Regarding `OCC1CO1` (stereo unspecified), the outcome in [1] and in experiment [2] was inactive.
Regarding `CC(Cl)CN(C)C` (stereo unspecified), the compound was classed as inactive with PGR (gene 5241).
Regarding `CCN(CC)c1ccccc1`, the compound was called inactive in experiment [3], in [4] and in [5].
For the compound `Cc1cccc(N)c1`, the result in experiment [6] was inactive.
In the case of `CSC(C)(C)C=NO`, the compound was classed as inactive (with PGR (gene 5241); in experiment [7]; in [8]; in experiment [9]).
Turning to `Nc1cc2c3c(c1)C(c1ccccc1)=N[C@@H](NC(=O)c1cccnc1)C(=O)N3CC2`, the outcome (in the experiment with PGR (gene 5241); in [5]) was inactive.
As to `Nc1ccc2ccccc2c1`, the results for the AC50 in experiment [10], in [9] and in experiment [11] were 14.9 µM (active), 12.9 µM (active) and 5.64 µM (active), respectively. In addition, the call in experiment [5] was inactive.
Regarding `CN(C)C(=O)Cl`, the result in [12] was inactive.
For `O=P(OCC(Br)CBr)(OCC(Br)CBr)OCC(Br)CBr` (stereo unspecified), the call in experiment [12], in experiment [2], in experiment [4] and in experiment [5] was inactive. In addition, the AC50 in [1] was 0.423 µM (active).
For `CCCCN(CCCC)SN(C)C(=O)Oc1cccc2c1OC(C)(C)C2`, the result (with PGR (gene 5241); in [13]; in [5]) was inactive. In addition, the AC50 in [3] is 4.72 µM (active).
In the case of `CCOP(=S)(Oc1ccc([N+](=O)[O-])cc1)c1ccccc1` (stereo unspecified), the call (in the experiment with PGR (gene 5241); in experiment [13]; in [5]) was inactive.
`Cc1ccc(N)cc1N`: the result in [14] and in experiment [5] was inactive.
In the case of `CC(=O)c1ccc(-c2ccccc2)cc1`, the AC50 in experiment [9] is 10.9 µM (active).
In the case of `CC(C)(C)c1ccccc1OP(=O)(Oc1ccccc1)Oc1ccccc1`, the compound was classed as inactive with PGR (gene 5241). Moreover, the AC50 in experiment [9] was 9.69 µM (active).
As to `c1ccc2c(c1)Nc1ccccc1S2`, the call in experiment [6], in experiment [3] and in experiment [5] was inactive. Further, the AC50 in experiment [11] was 6.58 µM (active).
Turning to `CCOP(=S)(OCC)SCSCC`, the call in experiment [12] and in [5] was inactive.
Turning to `CCCCN(CCCC)N=O`, the compound was called inactive in experiment [12], in experiment [1] and in [5]. In addition, the AC50 in [3] was 25 µM (active).
As for `CCCCC(CC)COC(=O)c1c(Br)c(Br)c(Br)c(Br)c1C(=O)OCC(CC)CCCC` (stereo unspecified), the AC50 in [7] was 6.58 µM (active) and 6.59 µM (active). Further, the call in experiment [5] was inactive.
As for `ClC1=C(Cl)C2(Cl)C3C(Cl)C(Cl)CC3C1(Cl)C2(Cl)Cl` (stereo unspecified), the result in experiment [12], in experiment [7], in [14], in [13], in experiment [4] and in experiment [5] was inactive.
As to `CCCCc1ccc(O)cc1`, the outcome in experiment [6] and in [13] was inactive. Also, the AC50 in experiment [5] is 19.6 µM (active).
As to `O=NN1CCCC1`, in experiment [1], the outcome was inactive. In addition, the AC50 in [5] is 50 µM (active).
Regarding `CCCN(CCC)c1c([N+](=O)[O-])cc(C(C)C)cc1[N+](=O)[O-]`, the outcome in [14] and in experiment [13] was inactive. Also, the AC50 in experiment [5] is 7.26 µM (active).
Turning to `CC(C)(C)N(NC(=O)c1ccc(Cl)cc1)C(=O)c1ccccc1`, the compound was classed as inactive in [1], in [4] and in [5].
Regarding `C=CC(=O)OCC(CC)(COC(=O)C=C)COC(=O)C=C`, in [7], the AC50 was 14 µM (active).
On to `CCCCCCCc1ccc(O)cc1`, for which the compound was called inactive in [15], in experiment [7], in experiment [1], in [16], in [13] and in [4]. For the same compound, the compound was called inactive in experiment [5]. In addition, the AC50 in experiment [7] was 33.3 µM (active); in [9], 6.26 µM (active); in experiment [13], 4.96 µM (active) and 14.5 µM (active); in [5], 12.7 µM (active) and 12.5 µM (active) and 12.6 µM (active).
As for `CC(C)Nc1ccc(Nc2ccccc2)cc1`, the AC50 in [7] was 25 µM (active); in experiment [8], 25 µM (active); in experiment [9], 1.69 µM (active); in experiment [11], 2.93 µM (active).
On to `CC(C)(C)c1ccc(O)cc1`, for which the compound was classed as inactive in [8] and in experiment [10].
Regarding `O=P(Oc1ccccc1)(Oc1ccccc1)Oc1ccccc1`, the compound was classed as inactive in experiment [12] and in [17]. The AC50 in [8] was 18.8 µM (active); in experiment [9] it was 11.3 µM (active).
